Inconclusive results are not listed. Where a call stands in place of a potency, no number is given. Values without a mark were called inactive. Active and inactive are the calls of the source. Calls follow the shape of the dose curve; as a rule, active = well fitted curve in the direction sought with a large enough effect; inconclusive = small, poorly fitted or top-dose-only effect, or another doubt; inactive = no such curve, though single readings can be large; an effect the other way counts as inactive or inconclusive.
What was measured:
[1] = molecular target: Rap guanine nucleotide exchange factor 3 (Homo sapiens) (UniProt O95398); assay: Confirmatory qHTS for antagonist of cAMP-regulated guanine nucleotide exchange factor 3 (EPAC1) (AID 1645880); also: nearly all actives have a fitted effect of over 55% in size; also: potency is read from the fitted curve at half-maximal effect
In short: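 Released BODIPY-GDP fluoresces less than Rap1-bound BODIPY-GDP; the signal is followed at 480/540 nm at 5-min intervals over 30 min, after 5 min at room temperature. Reactions contain 100 nM EPAC1, 250 nM RAP1B-BODIPY-GDP and 50 uM GDP; results are normalized to ATA and DMSO.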

[2] = molecular target: Rap guanine nucleotide exchange factor 3 (Homo sapiens) (UniProt O95398); assay: Confirmatory qHTS for agonist of cAMP-regulated guanine nucleotide exchange factor 3 (EPAC1) (AID 1645881);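 also: EPAC1 catalysed release of BODIPY-GDP from Rap1B seen as fluorescence loss; nearly all actives have a fitted effect of over 75% in size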
[3] = molecular target: Rap guanine nucleotide exchange factor 4 (Homo sapiens) (UniProt Q8WZA2); assay: Confirmatory qHTS for agonist of cAMP-regulated guanine nucleotide exchange factor 4 (EPAC2) (AID 1645884);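 also: nucleotide exchange releases bodipy-GDP from Rap1 and this lowers its fluorescence; nearly all actives have a fitted effect of over 65% in size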
[4] = molecular target: Rap guanine nucleotide exchange factor 4 (Homo sapiens) (UniProt Q8WZA2); assay: Confirmatory qHTS for antagonist of cAMP-regulated guanine nucleotide exchange factor 4 (EPAC2) (AID 1645885); also: nearly all actives have a fitted effect of over 25% in size; also: potency is read from the fitted curve at half-maximal effect
[5] = molecular target: Rap guanine nucleotide exchange factor 3 (Homo sapiens) (UniProt O95398); assay: Counterscreen qHTS for antagonist of cAMP-regulated guanine nucleotide exchange factor 3 (EPAC1) (AID 1645888)
In short: (§1)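 Measured: fluorescence of BODIPY-GDP bound to Rap1B, which falls as exchange proceeds. Conditions include 50 uM competing GDP, 5 and 30 min reads, and a later cAMP challenge for antagonist detection.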

[6] = molecular target: Rap guanine nucleotide exchange factor 3 (Homo sapiens) (UniProt O95398); assay: Counterscreen qHTS for agonist of cAMP-regulated guanine nucleotide exchange factor 3 (EPAC1) (AID 1645889); also: nearly all actives have a fitted effect of over 40% in size
In short: as §1

Rap guanine nucleotide exchange factor 3 (Homo sapiens), sequence (O95398 whole entry, looked up): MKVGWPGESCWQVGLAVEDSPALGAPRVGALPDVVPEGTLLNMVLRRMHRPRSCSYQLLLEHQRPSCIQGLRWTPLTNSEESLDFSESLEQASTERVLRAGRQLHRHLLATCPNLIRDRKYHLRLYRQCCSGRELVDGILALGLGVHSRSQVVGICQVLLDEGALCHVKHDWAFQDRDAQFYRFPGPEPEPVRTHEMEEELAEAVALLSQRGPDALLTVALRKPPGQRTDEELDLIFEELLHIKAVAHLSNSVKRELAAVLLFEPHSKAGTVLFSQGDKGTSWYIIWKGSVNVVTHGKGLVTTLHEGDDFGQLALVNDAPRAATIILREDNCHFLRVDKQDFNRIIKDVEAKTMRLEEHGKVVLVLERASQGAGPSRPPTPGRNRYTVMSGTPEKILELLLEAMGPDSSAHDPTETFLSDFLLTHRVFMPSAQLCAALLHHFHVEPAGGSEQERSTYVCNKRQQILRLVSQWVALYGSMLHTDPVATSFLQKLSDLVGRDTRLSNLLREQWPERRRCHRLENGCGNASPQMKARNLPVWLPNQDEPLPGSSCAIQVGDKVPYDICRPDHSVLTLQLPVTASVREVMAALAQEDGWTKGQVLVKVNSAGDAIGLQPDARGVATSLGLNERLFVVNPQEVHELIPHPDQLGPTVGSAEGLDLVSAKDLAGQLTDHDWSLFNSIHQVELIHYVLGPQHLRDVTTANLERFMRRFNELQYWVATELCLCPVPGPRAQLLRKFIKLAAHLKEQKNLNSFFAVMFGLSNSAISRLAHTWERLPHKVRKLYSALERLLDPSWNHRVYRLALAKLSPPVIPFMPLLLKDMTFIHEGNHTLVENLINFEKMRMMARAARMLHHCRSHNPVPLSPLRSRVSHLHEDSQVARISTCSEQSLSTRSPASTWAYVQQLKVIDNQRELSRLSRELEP
Rap guanine nucleotide exchange factor 4 (Homo sapiens), sequence (Q8WZA2 whole entry, looked up): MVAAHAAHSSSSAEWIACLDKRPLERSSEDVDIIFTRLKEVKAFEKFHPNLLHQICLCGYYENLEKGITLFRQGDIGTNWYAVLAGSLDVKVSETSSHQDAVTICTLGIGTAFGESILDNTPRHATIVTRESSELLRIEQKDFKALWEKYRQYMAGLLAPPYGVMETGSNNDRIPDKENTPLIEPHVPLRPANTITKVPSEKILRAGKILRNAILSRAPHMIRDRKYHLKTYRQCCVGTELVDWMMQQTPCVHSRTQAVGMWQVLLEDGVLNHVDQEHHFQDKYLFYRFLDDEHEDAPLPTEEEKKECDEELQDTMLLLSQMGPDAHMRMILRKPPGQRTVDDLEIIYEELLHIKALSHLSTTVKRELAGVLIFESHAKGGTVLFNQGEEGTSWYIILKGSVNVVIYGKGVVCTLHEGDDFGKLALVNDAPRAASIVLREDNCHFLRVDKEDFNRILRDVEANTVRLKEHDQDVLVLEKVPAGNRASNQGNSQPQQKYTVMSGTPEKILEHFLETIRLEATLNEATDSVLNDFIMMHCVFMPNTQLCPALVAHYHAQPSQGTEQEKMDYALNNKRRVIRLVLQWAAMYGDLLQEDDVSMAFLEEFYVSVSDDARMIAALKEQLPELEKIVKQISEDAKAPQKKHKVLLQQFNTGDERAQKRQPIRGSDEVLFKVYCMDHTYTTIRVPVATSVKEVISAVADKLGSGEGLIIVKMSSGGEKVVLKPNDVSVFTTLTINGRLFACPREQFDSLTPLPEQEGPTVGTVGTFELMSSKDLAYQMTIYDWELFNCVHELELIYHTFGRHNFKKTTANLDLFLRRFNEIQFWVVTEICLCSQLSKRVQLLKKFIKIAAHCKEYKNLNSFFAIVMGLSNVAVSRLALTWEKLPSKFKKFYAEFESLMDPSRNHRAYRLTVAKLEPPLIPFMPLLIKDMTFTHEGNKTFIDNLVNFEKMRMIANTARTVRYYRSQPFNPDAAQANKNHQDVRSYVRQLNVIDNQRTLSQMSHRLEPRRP

Row | SMILES | Potency [1] | Potency [2] | Potency [3] | Potency [4] | Potency [5] | Potency [6] | activation [3] | activity change, negative = inhibition [5] | activation [6] | outcome [4]
1 | CC(=O)Oc1c(Sc2ccccc2[N+](=O)[O-])c(C)nn1C(C)(C)C | 42.6 µM (active) | inactive | inactive | inactive | inactive | inactive | – | – | – | –
2 | N#Cc1c(-c2ccccc2)nc(SCC(=O)N2c3ccccc3Sc3ccccc32)[nH]c1=O | 19 µM (active) | inactive | inactive | inactive | inactive | inactive | – | – | – | –
3 | Cc1ccc(NC(=O)c2ccc(CN3CC(=O)N4CCCCC4C3=O)cc2)c(C)c1 (stereo not drawn) | inactive | inactive | inactive | inactive | inactive | inactive | – | – | – | –
4 | Cc1noc(NS(=O)(=O)c2ccc(NC(=O)CSc3nnc4c(n3)[nH]c3ccccc34)cc2)c1C | 23.9 µM (active) | inactive | inactive | inactive | inactive | inactive | – | – | – | –
5 | Cc1ccc2nc(-c3ccc(NC(=O)c4ccco4)cc3)[nH]c2c1 | inactive | inactive | – | inactive | – | – | 7.16% [at 17.1 µM, percent relative to cAMP agonist control] | -13% [at 30.8 µM] | 29.2% [at 30.8 µM] | –
6 | O=[N+]([O-])c1ccc(Cc2ccccn2)c([N+](=O)[O-])c1 | inactive | inactive | inactive | – | inactive | inactive | – | – | – | inactive; activator; fitted 0.12 uM [at 12.7 µM]
7 | CN(C)C(=O)CSc1nc(-c2ccccc2)c(-c2ccccc2)o1 | inactive | inactive | – | inactive | – | – | 5.35% [at 17.1 µM, percent relative to cAMP agonist control] | 3.97% [at 30.8 µM] | 9.57% [at 30.8 µM] | –
8 | CC1CC(C)CN(c2nc3c(c(=O)n(C)c(=O)n3C)n2CCSc2ncccn2)C1 (stereo not drawn) | inactive | inactive | – | inactive | – | – | 0.98% [at 17.1 µM, percent relative to cAMP agonist control] | 1.05% [at 30.8 µM] | 6.66% [at 30.8 µM] | –
9 | COc1ccc(CC(=O)Nc2nc(-c3cccnc3)cs2)cc1 | inactive | inactive | – | inactive | – | – | 15.1% [at 17.1 µM, percent relative to cAMP agonist control] | -4.63% [at 30.8 µM] | -9.76% [at 30.8 µM] | –
10 | O=c1cc(-c2ccccc2)nc2c(-c3ccccc3)c(C(F)(F)F)[nH]n12 | 42.6 µM (active) | inactive | inactive | 16.9 µM (active) | inactive | inactive | – | – | – | –
11 | CCC(=O)C1=C(c2cccc([N+](=O)[O-])c2)N(C(=O)CC)n2c(nnc2-c2ccccc2)S1 | inactive | inactive | inactive | inactive | inactive | inactive | – | – | – | –
12 | O=C1S/C(=C\c2ccc(O)c([N+](=O)[O-])c2)C(=O)N1c1ccccc1Cl | 75.7 µM (active) | inactive | inactive | 47.8 µM (active) | inactive | inactive | – | – | – | –
13 | Cc1nnnn1-c1ccc(CC(=O)O)cc1 | inactive | inactive | – | inactive | – | – | -2.24% [at 17.1 µM, percent relative to cAMP agonist control] | -6.83% [at 30.8 µM] | -1.16% [at 30.8 µM] | –
14 | CCOc1ccccc1C(=O)N(Cc1cccs1)c1ccc(Cl)cc1 | inactive | inactive | inactive | inactive | inactive | inactive | – | – | – | –
15 | Cc1cc(C)c(C)c(S(=O)(=O)Nc2cccc(S(=O)(=O)Nc3ccccc3C(=O)O)c2)c1C | 39.8 µM (active) | inactive | – | inactive | – | – | 4.6% [at 17.1 µM, percent relative to cAMP agonist control] | -6.25% [at 30.8 µM] | 0.792% [at 30.8 µM] | –
16 | CC(=O)N1c2ccc(S(=O)(=O)NCCc3ccccc3)cc2CC1C (stereo not drawn) | inactive | inactive | inactive | inactive | inactive | inactive | – | – | – | –
17 | NNc1nc2c(Cl)ccc(Cl)c2s1 | inactive | inactive | inactive | inactive | inactive | inactive | – | – | – | –

Row | SMILES | Potency [1] | Potency [2] | Potency [3] | Potency [4] | Potency [5] | Potency [6] | activation [3] | activity change, negative = inhibition [5] | activation [6] | outcome [4]
18 | COc1cc(/C=C2\SC(=O)N(c3ccccc3Cl)C2=O)cc([N+](=O)[O-])c1O | 47.8 µM (active) | inactive | inactive | 42.6 µM (active) | inactive | inactive | – | – | – | –
19 | CCOC(=O)N1CCN(C(=O)c2cc(S(=O)(=O)N3CCc4ccccc43)ccc2OC)CC1 | inactive | inactive | inactive | inactive | inactive | inactive | – | – | – | –
20 | COc1ccc(-c2c(-c3ccccc3OC)oc3ccccc23)cc1F | inactive | inactive | inactive | 6.75 µM (active) | inactive | inactive | – | – | – | –
21 | CCC1CCCCN1CCCNC(=O)c1ccc(CS(=O)(=O)Cc2ccccc2F)o1 (stereo not drawn) | inactive | inactive | inactive | inactive | inactive | inactive | – | – | – | –
22 | O=C(NC1CCC(O)CC1)c1cccc2cccnc12 (stereo not drawn) | inactive | inactive | inactive | inactive | inactive | inactive | – | – | – | –
23 | COc1cn(CC(=O)Nc2cccc(C)c2C)c(CN2CCCCC2)cc1=O | inactive | inactive | inactive | inactive | inactive | inactive | – | – | – | –
24 | CC1Cc2nc(SCC(=O)NCc3ccccc3)n(Cc3ccccc3)c(=O)c2S1 (stereo not drawn) | inactive | inactive | – | inactive | – | – | 2.68% [at 17.1 µM, percent relative to cAMP agonist control] | 0.448% [at 30.8 µM] | 14% [at 30.8 µM] | –
25 | COc1ccc2c(c1)C1=NN(/C(C)=C/C(C)=O)C(c3cccc(F)c3)C1CC2 (stereo not drawn) | inactive | inactive | – | inactive | – | – | 0.819% [at 17.1 µM, percent relative to cAMP agonist control] | -17.2% [at 30.8 µM] | 8.14% [at 30.8 µM] | –
26 | COc1cc(/C=C2\SC(=S)N(NS(=O)(=O)c3ccc(C)cc3)C2=O)cc(OC)c1OC | 26.9 µM (active) | inactive | inactive | 33.8 µM (active) | inactive | inactive | – | – | – | –
27 | COC(=O)c1ccc(OC(=O)c2ccc(OC)cc2)c(OC)c1 | inactive | inactive | – | inactive | – | – | 7.15% [at 17.1 µM, percent relative to cAMP agonist control] | -8.27% [at 30.8 µM] | 6.57% [at 30.8 µM] | –
28 | c1ccc(-c2nc(C3CCCCC3)c3ccccc3n2)cc1 | inactive | inactive | – | inactive | – | – | 3.01% [at 17.1 µM, percent relative to cAMP agonist control] | -1.41% [at 30.8 µM] | 34% [at 30.8 µM] | –
29 | O=C(c1ccc2c(c1)N(Cc1ccccc1)CCS2)N1CCCCC1 | inactive | inactive | inactive | inactive | inactive | inactive | – | – | – | –
30 | CN1C(=O)C2(C(C#N)=C(N)N(c3cc(Cl)cc(Cl)c3)C3=C2C(=O)CC(C)(C)C3)c2ccccc21 (stereo not drawn) | inactive | inactive | inactive | inactive | inactive | inactive | – | – | – | –
31 | COc1cc2ccccc2cc1C(=O)N1CCc2ccccc21 | inactive | inactive | inactive | 7.57 µM (active) | inactive | inactive | – | – | – | –
32 | C=CCc1cc(/C=C/c2nc(O)c([N+](=O)[O-])c(=O)[nH]2)cc(OC)c1O | 33.8 µM (active) | inactive | inactive | inactive | inactive | inactive | – | – | – | –
33 | COc1ccccc1N1CCN(c2ncnc3onc(-c4ccc(F)cc4)c23)CC1 | inactive | inactive | inactive | inactive | inactive | inactive | – | – | – | –

— PubChem BioAssay (NCATS)
